40 molecules from the supplement of paper PMC9942566 can be followed below.

Structures can show the parent of a compound that is named as a salt. ± gives the standard deviation of the averaged measurements.

The first assay has as its system Serratia marcescens K904 PosmB-luxCDABE reporter (pMQ747). The experiment in a line: PosmB-lux reporter fold induction (RLU/OD600 relative to no-compound control), highest over Biolog concentrations; higher = stronger Rcs reporter activation. The conditions noted are these: Biolog plate: PM11; well positions: C1-4; wild type K904; 4 h. The method, then: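 Serratia marcescens K904 (wild type) or its isogenic ΔrcsB mutant, carrying the Rcs-dependent PosmB-luxCDABE reporter plasmid pMQ747, was grown in LB at OD600 0.1 in Biolog Phenotype MicroArray plates PM11-20 for 4 h at 30-32°C. Each compound is present at 3-4 proprietary concentrations (not stated); per the Fig. S1 legend the value given is the highest fold over those wells. Three independent trials.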
In the case of `Cc1c(N)nc([C@H](CC(N)=O)NC[C@H](N)C(N)=O)nc1C(=O)N[C@H](C(=O)N[C@H](C)[C@@H](O)[C@H](C)C(=O)N[C@H](C(=O)NCCc1nc(-c2nc(C(=O)NCCC[S+](C)C)cs2)cs1)[C@@H](C)O)[C@@H](OC1OC(CO)C(O)C(O)C1OC1OC(CO)C(O)C(OC(N)=O)C1O)c1cnc[nH]1` (stereo not given in full) [Bleomycin], the “PosmB-lux reporter fold induction” value turned out to be 1.6 ± 0.14.

The same assay, now with this note: Biolog plate: PM11; well positions: G9-12; wild type K904; 4 h.
Consider `O=[Te]([O-])[O-].[K+].[K+]` [Potassium tellurite], for which the “PosmB-lux reporter fold induction” value stood at 1.58 ± 0.69.

The assay is the same for the next values; noted with them: Biolog plate: PM13; well positions: B9-12; wild type K904; 4 h.
In the case of `CCn1cc(C(=O)O)c(=O)c2cc3c(cc21)OCO3` [Oxolinic acid], the “PosmB-lux reporter fold induction” value was found to be 2.12 ± 0.57.

Staying with this assay, now noted: Biolog plate: PM13; well positions: C9-12; wild type K904; 4 h.
With `[K+].[K+].[O]=[Cr](=[O])([O-])[O-]` [Potassium chromate], the “PosmB-lux reporter fold induction” value amounted to 2.55 ± 0.8.

Still in this assay, the particulars now being: Biolog plate: PM13; well positions: E5-8; wild type K904; 4 h.
Consider `CN[C@@H]1[C@@H](O)[C@@H](O[C@@H]2[C@@H](O)[C@H](O[C@H]3O[C@H]([C@@H](C)O)[C@@H](O)[C@H](O)[C@H]3N)[C@@H](N)C[C@H]2N)OC[C@]1(C)O` [Geneticin (G418)], for which the “PosmB-lux reporter fold induction” value turned out to be 1.38 ± 0.22.

Staying with this assay, now noted: Biolog plate: PM14; well positions: B5-8; wild type K904; 4 h.
As to `CCCCc1ccc(C(=O)O)nc1` [Fusaric acid], the “PosmB-lux reporter fold induction” value is 3.83 ± 1.8.

The same assay, now with this note: Biolog plate: PM14; well positions: C9-12; wild type K904; 4 h.
As for `N#CO` [Sodium cyanate], the “PosmB-lux reporter fold induction” value came to 2.06 ± 0.13.

Still in this assay, the particulars now being: Biolog plate: PM14; well positions: D1-4; wild type K904; 4 h.
With `[Cl][Cd][Cl]` [Cadmium chloride], the “PosmB-lux reporter fold induction” value worked out at 1.35 ± 0.73.

Still in this assay, the particulars now being: Biolog plate: PM14; well positions: D5-8; wild type K904; 4 h.
Consider `O=C(O)CI` [Iodoacetate], for which the “PosmB-lux reporter fold induction” value came out at 1.93 ± 0.39.

Still in this assay, the particulars now being: Biolog plate: PM14; well positions: D9-12; wild type K904; 4 h.
Consider `[Na+].[Na+].[O]=[Cr](=[O])([O-])[O][Cr](=[O])(=[O])[O-]` [Sodium dichromate], for which the “PosmB-lux reporter fold induction” value turned out to be 1.55 ± 0.067.

The same assay, now with this note: Biolog plate: PM14; well positions: G9-12; wild type K904; 4 h.
Turning to `O=[N+]([O-])[O-].[Na+]` [Sodium nitrate], the “PosmB-lux reporter fold induction” value was found to be 3.75 ± 1.3.

The assay is the same for the next values; noted with them: Biolog plate: PM15; well positions: E9-12; wild type K904; 4 h.
Turning to `C[n+]1ccc(-c2cc[n+](C)cc2)cc1` [Methyl viologen], the “PosmB-lux reporter fold induction” value was 1.4 ± 0.25.

The same assay, now with this note: Biolog plate: PM15; well positions: G5-8; wild type K904; 4 h.
As to `[N-]=[N+]=[N-]` [Sodium azide], the “PosmB-lux reporter fold induction” value came to 34 ± 10.

Staying with this assay, now noted: Biolog plate: PM15; well positions: H1-4; wild type K904; 4 h.
As for `O=[N+]([O-])c1ncc[nH]1` [2-Nitroimidazole], the “PosmB-lux reporter fold induction” value came out at 1.17 ± 0.56.

Staying with this assay, now noted: Biolog plate: PM16; well positions: C1-4; wild type K904; 4 h.
Regarding `CN(C)S(=O)(=O)N(SC(F)(Cl)Cl)c1ccccc1` [dichlofluanid], the “PosmB-lux reporter fold induction” value amounted to 1.03 ± 0.34.

Still in this assay, the particulars now being: Biolog plate: PM16; well positions: C9-12; wild type K904; 4 h.
Take `CCCCCCCCCCCCCCCC[n+]1ccccc1` [cetylpyridinium]: the “PosmB-lux reporter fold induction” value stood at 1.47 ± 0.48.

The assay is the same for the next values; noted with them: Biolog plate: PM16; well positions: D1-4; wild type K904; 4 h.
On to `O=[N+]([O-])c1ccc(Cl)c([N+](=O)[O-])c1` [1-chloro-2,4-dinitrobenzene], for which the “PosmB-lux reporter fold induction” value amounted to 1.37 ± 0.54.

The same assay, now with this note: Biolog plate: PM16; well positions: F1-4; wild type K904; 4 h.
Take `O=[Te]([O-])[O-].[K+].[K+]` [potassium tellurite]: the “PosmB-lux reporter fold induction” value is 1.75 ± 1.1.

Still in this assay, the particulars now being: Biolog plate: PM16; well positions: F5-8; wild type K904; 4 h.
Regarding `O=[Se]([O-])[O-].[Na+].[Na+]` [sodium selenite], the “PosmB-lux reporter fold induction” value was 1.03 ± 0.38.

Staying with this assay, now noted: Biolog plate: PM17; well positions: A5-8; wild type K904; 4 h.
For the molecule `NC(CCl)C(=O)O` [b-chloro-L-alanine hydrochloride], the “PosmB-lux reporter fold induction” value was 1.57 ± 0.59.

Staying with this assay, now noted: Biolog plate: PM17; well positions: B5-8; wild type K904; 4 h.
For `CNC1CC(N)C(O)C(OC2OC(CO)C(O)C3OC4(OC(C(N)CO)C(O)C(O)C4O)OC23)C1O` (stereo not given) [hygromycin B], the “PosmB-lux reporter fold induction” value amounted to 1.46 ± 0.35.

Still in this assay, the particulars now being: Biolog plate: PM17; well positions: C1-4; wild type K904; 4 h.
With `Nc1ccncc1` [4-aminopyridine], the “PosmB-lux reporter fold induction” value is 10.2 ± 7.7.

The same assay, now with this note: Biolog plate: PM17; well positions: D1-4; wild type K904; 4 h.
With `CC1=C(C(=O)Nc2ccccc2)S(=O)(=O)CCO1` [oxycarboxin], the “PosmB-lux reporter fold induction” value was found to be 2.25 ± 0.26.

Staying with this assay, now noted: Biolog plate: PM17; well positions: D5-8; wild type K904; 4 h.
`Nc1ncn[nH]1` [3-amino-1,2,4-triazole]: the “PosmB-lux reporter fold induction” value is 1.11 ± 0.18.

Staying with this assay, now noted: Biolog plate: PM17; well positions: G1-4; wild type K904; 4 h.
On to `O=C(O)CCCc1ccc(N(CCCl)CCCl)cc1` [chlorambucil], for which the “PosmB-lux reporter fold induction” value came out at 1.34 ± 0.1.

Staying with this assay, now noted: Biolog plate: PM18; well positions: C9-12; wild type K904; 4 h.
Take `Oc1c(Cl)c(Cl)c(Cl)c(Cl)c1Cl` [pentachloro-phenol]: the “PosmB-lux reporter fold induction” value worked out at 1.04 ± 0.25.

The assay is the same for the next values; noted with them: Biolog plate: PM18; well positions: E5-8; wild type K904; 4 h.
Take `[O-][I+3]([O-])([O-])O` [sodium m-periodate]: the “PosmB-lux reporter fold induction” value worked out at 2.47 ± 0.4.

The same assay, now with this note: Biolog plate: PM18; well positions: E9-12; wild type K904; 4 h.
With `[Cl][Sb]([Cl])[Cl]` [antimony (III) chloride], the “PosmB-lux reporter fold induction” value came out at 0.722 ± 0.067.

The assay is the same for the next values; noted with them: Biolog plate: PM18; well positions: F1-4; wild type K904; 4 h.
Turning to `NNC(N)=O` [semicarbazide], the “PosmB-lux reporter fold induction” value is 3.39 ± 0.38.

The assay is the same for the next values; noted with them: Biolog plate: PM18; well positions: G1-4; wild type K904; 4 h.
On to `Oc1cc(Cl)ccc1Oc1ccc(Cl)cc1Cl` [triclosan], for which the “PosmB-lux reporter fold induction” value came to 1.45 ± 0.61.

The assay is the same for the next values; noted with them: Biolog plate: PM18; well positions: G5-8; wild type K904; 4 h.
In the case of `Nc1n[nH]c(N)n1` [3,5-diamino-1,2,4-triazole (Guanazole)], the “PosmB-lux reporter fold induction” value came out at 1.96 ± 0.29.

Still in this assay, the particulars now being: Biolog plate: PM18; well positions: H5-8; wild type K904; 4 h.
`Oc1ccccc1-c1ccccc1` [2-phenylphenol]: the “PosmB-lux reporter fold induction” value came to 2.88 ± 0.52.

The same assay, now with this note: Biolog plate: PM18; well positions: H9-12; wild type K904; 4 h.
Turning to `CC1=CC(=O)c2c(O)cccc2C1=O` [plumbagin], the “PosmB-lux reporter fold induction” value was 0.936 ± 0.027.

Still in this assay, the particulars now being: Biolog plate: PM20; well positions: C5-8; wild type K904; 4 h.
With `CN1[C@@H]2CC[C@H]1C[C@@H](OC(=O)C(CO)c1ccccc1)C2` (stereo not given in full) [atropine], the “PosmB-lux reporter fold induction” value came to 2.56 ± 0.59.

Staying with this assay, now noted: Biolog plate: PM20; well positions: E5-8; wild type K904; 4 h.
In the case of `CCCCCCCCCCCCNC(=N)N` [dodine], the “PosmB-lux reporter fold induction” value came out at 1.94 ± 0.27.

The assay is the same for the next values; noted with them: Biolog plate: PM20; well positions: F1-4; wild type K904; 4 h.
Regarding `O=c1cc(O)c2ccccc2o1` [4-hydroxyl-coumarin], the “PosmB-lux reporter fold induction” value was determined as 2.25 ± 0.64.

The assay is the same for the next values; noted with them: Biolog plate: PM20; well positions: G1-4; wild type K904; 4 h.
On to `O=C1C2CC=CCC2C(=O)N1SC(Cl)(Cl)Cl` (stereo not given) [captan], for which the “PosmB-lux reporter fold induction” value was 2.3 ± 0.41.

The same assay, now with this note: Biolog plate: PM20; well positions: G9-12; wild type K904; 4 h.
`Oc1cccc2cccnc12` [8-hydroxy-quinoline]: the “PosmB-lux reporter fold induction” value amounted to 2.7 ± 0.72.

Staying with this assay, now noted: Biolog plate: PM20; well positions: H1-4; wild type K904; 4 h.
Regarding `O=C1C=C2C(=CCOC2O)O1` (stereo not given) [patulin], the “PosmB-lux reporter fold induction” value is 1.71 ± 0.23.

Still in this assay, the particulars now being: Biolog plate: PM20; well positions: H5-8; wild type K904; 4 h.
As for `Cc1ccc(N(SC(F)(Cl)Cl)S(=O)(=O)N(C)C)cc1` [tolylfluanid], the “PosmB-lux reporter fold induction” value worked out at 1.32 ± 0.14.
